High-throughput results as filed in PubChem.
Hits are enriched below; roughly 1.5% of the tested compounds scored in any of these assays.
IDE cell activ: human IDE activators in live cells, primary screen, fluorescence polarization, HEK cells, FAbeta-B substrate. FAbeta-B cleavage; 0% vehicle, 100% cell-free pure enzyme wells. hit rate 0.073% among 340,000. AID 493087, 2011. activation, % at 5.96 µM;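 active = activation above the mean of all tested compounds plus 3 SD, set per screening campaign, cut at about 17% in these data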
IDE inh: human IDE inhibitors in live cells, primary screen, fluorescence polarization, HEK cells, FAbetaB substrate | AID 434962, 2010 | Insulin-degrading enzyme (Homo sapiens), P14735 | hit rate 0.41% among 320,000 | inhibition, % at 5.59 µM | FAbetaB cleavage;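 active = percent inhibition above the average of all tested compounds plus 3 SD, set per screening campaign, cut at about 16% in these data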;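 note: IDE supplied by intact live HEK cells; FP after avidin binding of uncleaved biotin substrate so inhibition keeps polarization high; 0% = DMSO wells and 100% = 60 µM reference IDE inhibitor Ii1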
Cardiac RTF inh: cardiac RTF calcium sensitivity inhibitors, primary screen, biochemical, IANBD-TnC fluorescence, EC70 calcium | AID 493244, 2011 | hit rate 0.12% among 340,000 | inhibition, % at 7.15 µM | Troponin I, cardiac muscle (Homo sapiens) + Troponin T, cardiac muscle (Homo sapiens) + … | IANBD-labeled cardiac RTF, Ca2+ fluorescence;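 active = inhibition above the mean inhibition of all tested compounds plus 3 SD, cut at about 17% in these data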;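 note: assay run at fixed EC70 calcium of 1.6 mM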
CRFBP-R2 block: antagonists of CRF-BP/CRF-R2 complex, primary screen, cell-based, HEK293, calcium dye fluorescence, uHTS; CRF-induced calcium fluorescence; inhibition, % at 11.8 µM; hit rate 0.59% among 350,000; AID 588475, 2011;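 active = inhibition of the ligand-induced calcium signal above about 50% at the single tested concentration, limit read from the data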
RTF Ca sens act: cardiac RTF calcium sensitivity activators, primary screen, biochemical, IANBD-TnC fluorescence, EC20 calcium; Troponin I, cardiac muscle (Homo sapiens) + Troponin T, cardiac muscle (Homo sapiens) + …; IANBD-labeled TnC RTF fluorescence at EC20 calcium; 0% EC20 calcium, 100% full calcium; activation, % at 7.2 µM; hit rate 0.24% among 340,000;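 active = activation above the mean over all tested compounds plus 3 SD, cut at about 30% in these data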;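 note: rise in fluorescence read as greater calcium sensitivity of cardiac thin filaments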
CRFBP-R2 agonist: agonists of CRF-BP/CRF-R2 complex, primary screen, cell-based, HEK293, calcium dye fluorescence, uHTS; calcium dye fluorescence (FLIPR); percent of saturating CRF peptide response; activation, % at 13.2 µM; hit rate 0.46% among 350,000;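 active = activation of at least 50%, plus an integration ratio under a set limit after plate pattern correction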;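 note: plate controls were neutral control wells without compound for no effect and CRF at EC100 for full effect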
An asterisk follows results filed as active; . = no result given.

SMILES | IDE cell activ | IDE inh | Cardiac RTF inh | CRFBP-R2 block | RTF Ca sens act | CRFBP-R2 agonist
O=C(/C=C/c1cccnc1)c1ccc(NC(=O)c2cccc(Br)c2)cc1 | -17 | 8 | -6 | -6 | -5 | -1
FC(F)(F)c1cc(CCN2CCNC[C@H]2Cc2cccc3ccccc23)cc(C(F)(F)F)c1 | 20* | 4 | -13 | -17 | 13 | 12
O=C(O)COCC(=O)N1CCCN(c2ccc(C(F)(F)F)cn2)CC1 | 5 | . | -4 | 4 | 5 | 0
O=C(NCc1ccco1)/C(=C/c1ccccc1F)NC(=O)c1ccccc1 | 9 | 3 | 1 | -8 | 2 | 2
COc1ccc(/C=C/C(=O)N2CCN(S(=O)(=O)c3ccccc3Br)CC2)cc1OC | -8 | -5 | 2 | 2 | -3 | 0
Cc1ccc(N(C(=O)Cn2nnc(-c3ccccc3F)n2)C(C(=O)NC2CCCC2)c2ccncc2)cc1 (centres undefined) | 2 | 3 | -9 | 51* | 1 | 0
COc1ccccc1-n1cnnc1SCC(=O)NCc1cccs1 | 0 | 1 | -15 | 82* | 5 | 1
COC(=O)c1scc2c(=O)cc(C(F)(F)F)[nH]c12 | 4 | 0 | 0 | -18 | -1 | 63*
CC1CCCC(N2CCN(C(=O)c3ccc([N+](=O)[O-])cc3)CC2)C1 (centres undefined) | 5 | . | 5 | -6 | -2 | -1
CC(CN1c2ccccc2Sc2ccccc21)N(C)C (centres undefined) | 3 | -2 | 14 | -21 | -2 | 1
O=[n+]1c2c(n([O-])c3cc(F)c(N4CCCC4)cc31)CCC2 | 9 | 0 | -87 | -35 | 53* | 47
CC(C)OC(=O)c1c(NS(=O)(=O)c2ccccc2)sc2c1CCCC2 | 2 | 11 | -7 | 5 | 1 | 76*
CC1=C(C#N)C(=O)NC1(C)O (centres undefined) | . | . | . | 12 | . | -2
COc1ccccc1C(=O)NC(=S)NNC(=O)c1sc2ccccc2c1Cl | 3 | 0 | -6 | -254 | -3 | 251*
CC1(C)CC(=O)C2=C(C1)OC(N)=C(C#N)C21CCN(Cc2ccccc2)CC1 | 2 | 1 | -24 | 1 | 32* | 2
COCOc1ccc(/C=C/C(=O)c2c(OCOC)cc(OCOC)c(CC=C(C)C)c2O)cc1OCOC | . | -2 | . | 0 | . | 1
O=C1CCC(C(=O)N2CCCC(Nc3ccc(F)cc3)C2)=NN1 (centres undefined) | -3 | 5 | -4 | 2 | -4 | -1
Nc1c(C(=O)N2CCOCC2)sc2nc3c(cc12)CCC3 | -1 | 1 | -22 | 50* | -2 | 4
COc1ccc(-c2nnc(Nc3ccc(S(=O)(=O)Nc4nccs4)cc3)c3ccccc23)cc1 | 2 | . | -1 | 61* | -5 | -4
COc1ccc(C)cc1-n1nnnc1SC(C)C(=O)NC1CCCC1 (centres undefined) | 0 | 5 | -1 | 1 | 0 | 0
CCOC(=O)c1[nH]c2ccccc2c1NC(=O)Nc1ccc(OC)cc1 | 4 | -3 | 1 | 85* | 6 | -8
Clc1nssc1=Nc1ccc(Br)cc1 | -11 | . | 8 | 29 | -1 | 107*
CCCN(CCC)S(=O)(=O)c1ccc(C(=O)Nc2nnc(-c3cc(OC)cc(OC)c3)o2)cc1 | 7 | 0 | -4 | 2 | 0 | 1
Cc1ccc(C(=O)NNC(=S)NC(=O)c2ccc(Cl)cc2Cl)cc1 | 0 | 1 | -14 | -46 | -10 | 156*
COc1ccc(Sc2nc(-c3ccccc3)ncc2C(=O)O)cc1 | -6 | 3 | 4 | 6 | -2 | -6
SMILES | IDE cell activ | IDE inh | Cardiac RTF inh | CRFBP-R2 block | RTF Ca sens act | CRFBP-R2 agonist
Cc1ccccc1OC(C)C(=O)N1CCN(c2ccccn2)CC1 (centres undefined) | 1 | -1 | -5 | 9 | -4 | -1
O=C(COC(=O)c1cc(=O)[nH]c2ccccc12)NCc1ccccc1Cl | 1 | 0 | -2 | 4 | 0 | -2
CCOC(=O)C1(CC2CC2)CCN(Cc2cnc(N(C)C)s2)CC1 | 17* | 3 | -3 | -12 | -1 | 1
O=C(NC(=S)Nc1ccccc1)c1ccc(-c2ccccc2)cc1 | -1 | -4 | -15 | -21 | -3 | 3
O=C1CSC(=S)N1/N=C/c1c(F)cccc1F | -2 | 0 | 7 | -3 | 3 | 0
CC(=O)/C=C/n1c(=S)oc2ccccc21 | . | 1 | . | 70* | . | 2
Cc1ccccc1C(=O)NNC(=S)NC(=O)c1ccccc1 | -5 | -3 | -17 | 16 | 10 | 160*
COC(=O)C1=C(C)N(Cc2ccccc2)C(=NCc2cccc(Cl)c2)N[C@H]1c1cccc(F)c1 | 18* | 3 | -8 | -30 | 4 | 3
CC(NC(=O)Cc1ccccc1)c1nc2ccccc2[nH]1 (centres undefined) | -4 | 9 | 4 | 6 | 1 | 0
O=C(CN1C(=O)NC2(CCCC2)C1=O)NNC(=O)c1ccc(Br)cc1 | 7 | -2 | -17 | -7 | -2 | 1
COc1ccc(Cn2c(SCc3cc(C)ccc3C)nc3cc(OC)c(OC)cc3c2=N)cc1 | 27* | 1 | -5 | -30 | 0 | 2
CN(C)c1ccc(/C=C2\N=C(C(C)(C)C)OC2=O)cc1 | -6 | 2 | -14 | -31 | 30* | 22
Cc1[nH]c2ccccc2c1/C=N/Nc1ccc([N+](=O)[O-])cc1S(=O)(=O)Nc1ccc(Cl)cc1 | 6 | 5 | -5 | -141 | 8 | 109*
COC(=O)c1ccccc1NC(=O)c1nc(S(=O)(=O)Cc2ccccc2)ncc1Cl | 2 | -2 | -4 | 54* | -6 | -1
CC(=O)c1ccc(Nc2cnn(C34CC5CC(CC(CC(=O)O)(C5)C3)C4)c(=O)c2Cl)cc1 | 5 | 1 | 5 | 1 | -3 | 0
O=C(NC(=S)Nc1ncc(Br)cc1Br)c1ccccc1 | 2 | 6 | 0 | -1 | -6 | -1
Cc1ccc(C(=O)Nc2nnc(-c3ccncc3)o2)cc1 | 4 | 0 | -3 | 8 | -8 | 0
COc1ccc(NC(=O)COC(=O)CCc2ccc(S(=O)(=O)N3CCOCC3)cc2)cc1Cl | 5 | -2 | -7 | -8 | -2 | -1
